A selection: hits, their analogues and other compounds. The true share with any hit is near 1.2%.
beta cell repl: induces beta-cell replication in MIN6 cells | MIN6 cells proliferation, ATPlite luminescence, 48 h; cells starved in 0.2% serum; 100% = growth in 10% serum | proliferation, % at 10 µM | 330,000 compounds, 0.29% hits;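 active means compounds whose signal lies at least 3.5 SD above the mean of all wells on their plate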
NTR1 agonist: activates human neurotensin receptor 1; NTR1-U2OS beta-arrestin-GFP spot imaging, agonist mode; activation, % at 20 µM; 330,000 compounds, 0.17% hits; AID 493036;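 active means activation at or above 40% of the spot to cytoplasm intensity ratio, with at least 20 cells analyzed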
GRK2 aptamer HTS: inhibitors of human GRK2 displacing RNA aptamer | bead flow cytometry, FAM-aptamer displacement from GRK2 | AID 488847 | P25098 | inhibition of aptamer binding, % at 10 µM | 330,000 compounds, 0.59% hits;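 active means inhibition of aptamer binding above 40%, roughly 3 SD of noise, on plates passing a quality check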;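 further: median bead fluorescence of bound FAM aptamer so fluorescent compounds give negative values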
Target sequence (P25098 whole entry, looked up): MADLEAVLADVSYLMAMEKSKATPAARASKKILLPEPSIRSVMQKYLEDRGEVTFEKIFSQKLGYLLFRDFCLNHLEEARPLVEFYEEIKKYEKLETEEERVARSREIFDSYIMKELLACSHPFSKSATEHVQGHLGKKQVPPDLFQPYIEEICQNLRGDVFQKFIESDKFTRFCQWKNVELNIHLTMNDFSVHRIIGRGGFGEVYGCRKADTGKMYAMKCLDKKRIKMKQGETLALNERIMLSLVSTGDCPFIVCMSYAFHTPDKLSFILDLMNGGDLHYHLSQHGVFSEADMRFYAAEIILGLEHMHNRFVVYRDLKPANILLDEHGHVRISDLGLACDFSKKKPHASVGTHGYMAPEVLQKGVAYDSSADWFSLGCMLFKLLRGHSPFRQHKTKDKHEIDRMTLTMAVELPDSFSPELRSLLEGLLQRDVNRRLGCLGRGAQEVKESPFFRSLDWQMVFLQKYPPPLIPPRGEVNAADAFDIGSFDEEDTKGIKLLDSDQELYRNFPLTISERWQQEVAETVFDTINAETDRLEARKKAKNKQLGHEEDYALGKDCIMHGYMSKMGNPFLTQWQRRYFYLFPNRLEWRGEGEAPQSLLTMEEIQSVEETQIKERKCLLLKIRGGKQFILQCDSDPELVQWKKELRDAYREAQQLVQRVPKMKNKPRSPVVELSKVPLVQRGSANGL
Platelet DG rel: platelet dense granule release activity; human platelet-rich plasma, SFLLRN dense granule ATP release, luminescence; inhibition, %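 (compounds screened at 7.5 µM in platelet-rich plasma)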; 300,000 compounds, 0.22% hits; AID 1663;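 active means mean replicate score, as percent of positive control, at or above 50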
GRK2 CP1: human GRK2 inhibition confirmation, cherry pick 1. shares compounds with GRK2 aptamer HTS. bead-bound GRK2, FAM-aptamer displacement, flow cytometry. aptamer displacement, % at 10 µM. 2,000 compounds, 4% hits. AID 504451;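 active means aptamer displacement above 40%, near three times the noise of non-fluorescent compounds, on plates passing quality checks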;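 further: negative values mostly reflect intrinsic compound fluorescence rather than true enhancement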
Aptamer quench: quenches fluorescent RNA aptamer, GRK2 hit artifact. shares compounds with GRK2 aptamer HTS. AID 504521. Fluorescent RNA aptamer beads, quenching, flow cytometry; active compounds read high. fluorescence change (kMESF span), kMESF (test concentration not listed). 110 tested, under 10 active;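 active means compounds whose bead fluorescence drops by more than 37 kMESF across the dose range, marking them as dye quenchers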
Aptamer quench SP: quenches fluorescent RNA aptamer, GRK2 hit artifact | AID 504580 | 2,000 tested, under 10 active | Carboxyfluorescein RNA aptamer on beads, flow cytometry quenching; active compounds read low | fluorescence response (% of DMSO), % at 10 µM | shares compounds with GRK2 aptamer HTS;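 active means compounds that quench the bead-bound fluorescent RNA probe, cutting fluorescence to under half of the solvent control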;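 further: counterscreen run without GRK2 so only probe quenching by compound is measured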
GRK2 CP2: human GRK2 inhibition confirmation, cherry pick 2. inhibition of aptamer binding, % at 10 µM. shares compounds with GRK2 aptamer HTS. 360 tested, under 10 active. bead-bound GRK2, FAM-aptamer displacement, flow cytometry. AID 504782;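 active means inhibition of aptamer binding above 40%, about triple the noise seen with nonglowing compounds, on plates passing quality control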;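 further: negative values mostly come from compounds that fluoresce themselves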
FAM quench CP2: aptamer fluorescence quenching in GRK2 counter-screen; 360 tested, under 10 active; fluorescence response vs DMSO, % at 10 µM; carboxyfluorescein RNA aptamer beads, flow cytometry quenching; active compounds read low; shares compounds with GRK2 aptamer HTS;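 active means response vs DMSO under 50%, meaning signal dropped by over half, treated as fluorescence quencher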;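 further: labelled aptamer on streptavidin beads without GRK2 as a quench counter-screen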
A number is an active result; – = inactive; ? = inconclusive; · = no result shown.

SMILES	beta cell repl	NTR1 agonist	GRK2 aptamer HTS	Platelet DG rel	GRK2 CP1	Aptamer quench SP	others
CCCCc1nnc(NC(=O)C2CC(=O)N(Cc3ccccc3)C2)s1 (configuration not stated)	–	–	–	–	·	·
Cc1c(C(=O)N2CCN(C/C=C/c3ccccc3)CC2)oc2c(F)cccc12	–	–	–	·	·	·
O=C(O)c1cccc(Nc2nc3ccccc3nc2NS(=O)(=O)c2ccc(F)cc2)c1	–	–	–	·	·	·
Cc1ccc(OCCNC(=O)CCc2ccccc2)cc1C	–	–	79.0	–	–	–
O=C(Cn1c(COc2ccccc2)nc2ccccc21)Nc1cccc(Cl)c1	–	–	100.0	–	·	·	GRK2 CP2=–;FAM quench CP2=–
CCn1c(SCC(=O)Nc2ccccc2OC)nc(O)cc1=O	–	–	–	–	·	·
CC1OC(OC2C(OC3C(O[C@H]4CC[C@]5(C)C6C=C[C@]78OC[C@@]9(CC[C@@H](C)[C@H](C)C97)[C@H](O)C[C@@]8(C)[C@]6(C)CC[C@H]5C4(C)C)OC(C)C(O)C3O)OC(CO)C(O)C2O)C(O)C(O)C1O (some centres not stated)	·	·	·	–	·	·
CCN(CC)CCOC(=O)c1ccc(N/C=C(/C#N)c2nc(-c3cc4ccccc4oc3=O)cs2)cc1	–	–	100.0	–	96.7	38.5
CC(C)CN(C(=O)COC(=O)CSc1ccc(Br)cc1)C1CCS(=O)(=O)C1 (configuration not stated)	–	–	·	·	·	·
CCN/C=C(\C#N)S(=O)(=O)c1ccc(Br)cc1	–	–	–	–	·	·
CCOC(=O)c1cccc2c1-c1ccccc1/C2=N/O	–	–	–	–	·	·
Nc1nnnn1/N=C/c1ccccc1OCc1ccc(Cl)cc1	–	–	74.0	–	–	–
CN(Cc1ccccc1)C(=O)COC(=O)CCC(=O)c1ccc(Cl)cc1	–	–	–	·	·	·
CC1CCCC(NC(=O)COC(=O)c2cc(S(=O)(=O)N3CCOCC3)ccc2F)C1C (configuration not stated)	–	–	60.0	·	–	–
O=C(NCc1ccco1)c1cccc(NC(=O)c2ccccc2)c1	–	–	–	–	–	–
O=C(Cn1cc([N+](=O)[O-])cn1)N1CCc2ccccc21	–	–	–	–	–	–
Cc1ccc(C(=O)NCC(=O)OCCCOC(=O)CNC(=O)c2ccc(C)cc2)cc1	–	–	–	–	·	·
CCOc1cc(N2CCOCC2)c(OCC)cc1NC(=O)c1ccc(OC)c(S(=O)(=O)N2CCOCC2)c1	–	–	–	·	–	–
N[C@@H](Cc1ccccc1)c1nnc2sc(SCc3ccccc3)nn12	–	–	55.0	–	–	–
O=C(O)C1C2C=CC(C2)C1C(=O)Nc1ccc2c(c1)OCCO2 (configuration not stated)	–	–	–	–	·	·	GRK2 CP2=–;FAM quench CP2=–
O=C(CCOc1ccccc1)Nc1ccnn1C1CCN(C(=O)CCC(F)(F)F)CC1	–	–	98.0	–	–	–
COc1ccc(Nc2nnc(-c3ccncc3)s2)cc1Cl	–	–	–	–	·	·
c1ccc(C2Nc3ccccc3Oc3ccccc32)cc1 (configuration not stated)	–	–	52.0	–	–	–
CCCOc1ccc(CN(C(=O)c2cccc(OC)c2)C2CCS(=O)(=O)C2)cc1 (configuration not stated)	–	–	99.0	–	–	–
Cc1ccc(S(=O)(=O)N2CCN(C(=O)C(C)Cn3cncn3)CC2)cc1 (configuration not stated)	–	–	–	–	·	·
SMILES	beta cell repl	NTR1 agonist	GRK2 aptamer HTS	Platelet DG rel	GRK2 CP1	Aptamer quench SP	others
CCN(CC)CCCNC(=S)N(CCO)Cc1cc2cc3c(cc2[nH]c1=O)OCCO3	–	–	–	–	·	·
Cc1cc(C(C)(C)C)cc(S(=O)(=O)NCCO)c1C	–	–	99.0	–	–	–
Cc1nn(C)c(C)c1C(C)NC(=O)c1cc(COc2cncc(Cl)c2)on1 (configuration not stated)	–	–	83	–	–	–
COc1ccc(NC(=O)NCc2cccnc2)cc1	–	–	–	–	·	·
O=C(CCN1CCOCC1)N1CCc2c([nH]c3ccccc23)C1c1cccc(Cl)c1 (configuration not stated)	–	–	–	–	–	–
CN(C(=O)c1cccc(C#N)c1)c1nnc(-c2ccncc2)s1	·	·	·	·	–	–
O=C(Nc1ccc(S(=O)(=O)NCc2ccco2)cc1)c1ccc(F)cc1	–	–	–	?	·	·
CCCCNC(=O)c1ccc(NC(C)=O)c(Cl)c1	–	–	–	–	·	·
COCCN1C(=O)/C(=C/c2ccc(N3CCCC3)cc2)SC1=S	–	–	57.0	–	–	–
Cc1ccc(-c2onc3ccc(C4(C)OCCO4)cc23)cc1	–	–	–	–	·	·
c1ccc(C2Nc3ccccc3C3OCCCC23)cc1 (configuration not stated)	–	–	–	–	·	·
CC(C)Cn1c(N)c(C(=O)CSc2ccccc2)c(=O)n(C)c1=O	·	·	47.0	–	–	–
COc1ccc(C2=Nn3c(nnc3-c3cccnc3)SC2)cc1	·	·	·	–	·	·
Cc1cccc(N(C)S(=O)(=O)c2csc(C(N)=O)c2)c1	–	–	–	–	·	·
COc1ccc(CCNC(=O)CN(C)S(=O)(=O)c2ccc(OC)cc2)cc1	–	–	60.0	–	–	–
N/C(=N\OC(=O)/C=C/c1ccccc1Cl)c1cccnc1	–	–	75.0	–	–	–
COc1ccc(NC(=O)c2ccccc2[N+](=O)[O-])cc1	–	–	51.0	–	·	·	GRK2 CP2=–;FAM quench CP2=–
COc1cccc(NC(=O)CSc2nn3c(=O)c(C)nnc3s2)c1	–	–	–	–	·	·
NC(=O)c1ccsc1NC(=O)CS(=O)(=O)c1ccc(F)cc1	–	–	–	–	·	·	GRK2 CP2=–;FAM quench CP2=–
CCCNC(=O)c1ccccc1NC(=O)COc1cccc2c1OC(C)(C)C2	–	–	–	–	·	·
COc1cc(C(=O)NNC(=O)c2ccco2)cc(OC)c1OC	–	–	–	–	·	·
Cc1ccc(/C=C2/C(=N)N3N=C(CC(=O)N4CCCC4)SC3=NC2=O)cc1	·	·	44.0	–	–	–
Cn1nnnc1SCC(=O)Nc1ccc(C(=O)N2CCN(Cc3ccccc3F)CC2)cc1	–	–	–	·	·	·
Cc1c(C(=O)N2CCN(c3ccccn3)CC2)cccc1[N+](=O)[O-]	–	–	–	–	–	–
O=C(NCC1COc2ccccc2O1)c1cccc(S(=O)(=O)N2CCOCC2)c1 (configuration not stated)	–	–	–	·	·	·
CCC(C)c1ccc(NC(=O)NCCN2CCCCC2)cc1 (configuration not stated)	–	–	–	–	·	·
